In PubChem BioAssay AID432 (Sanford-Burnham Center for Chemical Genomics, 2006):
In all, about 64,000 compounds went through this assay and about 15 (0.02%) were called active. How the calls were made is not given here. Only a sample is shown. Measured potencies and affinities stand elsewhere.

Each molecule was assayed against Bcl-2-related protein A1 (Mus musculus) (UniProt Q07440) (assay: Bfl-1 inhibitors, primary screen, biochemical, fluorescence polarization, FITC-Bid, mouse (AID 432)). Settings: FITC-Bid BH3 peptide fluorescence polarization displacement; at 20 µM; stronger effect = higher value.
Bcl-2-related protein A1 (Mus musculus), sequence (Q07440 whole entry, looked up): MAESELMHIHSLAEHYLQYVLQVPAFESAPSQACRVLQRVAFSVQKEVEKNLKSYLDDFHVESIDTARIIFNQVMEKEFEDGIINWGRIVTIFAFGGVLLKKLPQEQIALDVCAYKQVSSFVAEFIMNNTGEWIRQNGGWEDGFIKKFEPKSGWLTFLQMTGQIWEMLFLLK

displacement, inactive:
CCOCC(=O)N1CCCC(C(=O)OCC)C1 (configuration not stated) 5.1%
COC(=O)c1cc(=O)[nH]c(SCc2cccc(C)c2)n1 -9.3%
CC(C)CCNC(=O)NC(=O)COc1ccccc1C#N -1.9%
CCCS(=O)(=O)N1CCCC(C(=O)NCCN(CC)c2ccccc2)C1 (configuration not stated) -0.1%
CCCN1C(=O)CC(c2ccco2)Sc2ccccc21 (configuration not stated) -8.4%
CN(C)S(=O)(=O)c1ccc(C(=O)Nc2ccc(F)cc2F)cc1 -3.7%
O=S(=O)(c1ccccc1)c1cccc(S(=O)(=O)N2CCCCC2)c1 -8.3%
CC1=C(C(N)=O)C(c2cccc(O)c2)n2nc(CCCO)nc2N1 (configuration not stated) -2.3%
O=C(c1ccccc1S(=O)(=O)NCc1ccccc1)N1CCCCC1 -2.9%
CCCN(c1ccc(C(C)C)cc1)S(=O)(=O)c1c(C)noc1C -2%
COC(=O)Nc1ccc2c(c1)ncn2C1CCCCC1 -3.2%
Brc1ccccc1-c1nnc(CSc2nncn2-c2ccccc2)o1 -1.8%
CCCCC(CC)CNC(=O)c1ccc2c(c1)OCO2 (configuration not stated) 0.7%
CC1CC(C)CN(Cc2nc3c(c(=O)n(C)c(=O)n3C)n2CCN2CCOCC2)C1 (configuration not stated) 29.2%
Cc1ccc(S(=O)(=O)N(C)CCCC(=O)n2nc(C)cc2C)cc1 7%
COc1ccc(C2CCN(Cc3cccnc3)CC2O)cc1 (configuration not stated) -8.7%
CCOC(=O)N1CCC(NC(=O)CN2C(=O)CSc3ncccc32)CC1 3.4%
Cc1ccc(S(=O)(=O)c2cc3c(=O)n4ccccc4nc3n(CC3CCCO3)c2=N)cc1C (configuration not stated) -14.7%
Cc1cc(NCc2ccc(F)cc2Cl)n2nnnc2n1 -1.6%
Cc1c(N(C)C(=O)C23CC4CC(CC(C4)C2)C3)c(=O)n(-c2ccccc2)n1C -6%
CC1(C)NC(=O)N(c2ccccc2Cl)C1(C)NO (configuration not stated) -2.3%
CCOC(=O)N1CCC(c2cc(=O)n3[nH]c(-c4ccccc4)cc3n2)CC1 5.1%
CCOC(=O)c1ccc(NC(=O)CC2C(=O)N(c3cccc(OC)c3)C(=O)N2CCOC)cc1 (configuration not stated) -1.5%
O=C(c1cc2c(s1)CCCCC2)N1CCN(c2ncccn2)CC1 8.4%
O=C(CN1CCN(c2ccc(F)cc2)CC1)N1CCOCC1 -2.4%
COc1nc(N(C)C)nc(N(OC)S(=O)(=O)c2ccccc2Cl)n1 3.7%
CCC(C)c1c(O)nc(SCC(=O)c2ccccc2)[nH]c1=O (configuration not stated) -7.8%
Cc1ccc(S(=O)(=O)NC(=O)COc2ccccc2C(N)=O)cc1 -4.3%
COc1ccccc1-c1nc(C#N)c(N2CCN(C(c3ccccc3)c3ccccc3)CC2)o1 -2.4%
CC(C)OCCCNC(=O)c1sc(=S)n(C)c1N 10.9%
CCOC(=O)C1CCN(CC(=O)Nc2c(C(=O)OC)[nH]c3ccccc23)CC1 -7%
CCOc1cc2c(cc1OCC)C(C(=O)O)C(c1cc(Br)c(O)c(OC)c1)N(C)C2=O (configuration not stated) 6.3%
CCSCCNC(=O)c1cc(-n2cnnc2)ccc1Cl 3%
CCOC(=O)c1oc2cccc(O)c2c1CN(Cc1ccccc1)C(C)=O 1.2%
O=C(CCC(=O)N(CC(=O)NC1CCCCC1)Cc1ccco1)Nc1nccs1 -3.5%
CSc1nc(-c2ccccc2O)nc(-c2ccccc2O)n1 4.5%
NC(=O)CSc1nnc(-c2ccc(S(=O)(=O)N3CCCC3)cc2)n1Cc1ccco1 -5.3%
CC1CCN(CCCNC(=O)c2cc3sccc3n2C)CC1 1.5%
CCN1CCN(CC(=O)Nc2c(C(=O)OC)[nH]c3cccc(Cl)c23)CC1 -4.1%
O=C(O)c1ccc(NS(=O)(=O)c2ccc(Cl)cc2)cc1 -8.2%
CCn1c(SCC(=O)OC)nc2sc3c(c2c1=O)CCC3 2.2%
CCn1c(SC(C)C(=O)O)nc2sc3c(c2c1=O)CCC3 (configuration not stated) 22.5%
Cn1c(=O)c2ncn(CC(=O)NCCC3=CCCCC3)c2n(C)c1=O -18.3%
COCCCNC(=O)Cn1cc2c(n1)CCCCC2 5%
O=C(c1cccc(S(=O)(=O)N2CCCCC2)c1)N1CCOCC1 -1.1%
CS(=O)(=O)c1nc(-c2ccccc2)cc(C(F)(F)F)n1 37.1%
COc1ccc(-c2cc(C(F)(F)F)nc(NC3CCCC3)n2)cc1OC -2.6%
CCOC(=O)Nc1c(O)ccc2oc(C)c(-c3ccccc3)c12 1.9%
Cc1ccc(C)c(-n2nnnc2SCC(=O)NCCC2=CCCCC2)c1 8.5%
CCc1ccccc1NC1=NCC(=O)N1C1CCCCC1 0.4%
Cc1ccc(CN2C(=O)CCC2C(=O)NC2CCCC2)cc1 (configuration not stated) -12%
Cc1cc(O)ccc1Nc1nc2ccccc2nc1Nc1ccc(O)cc1C -1.4%
Cc1cc(NC(=O)Nc2cccc3ccccc23)no1 -1.4%
CN1CCN(C2=C(Cl)C(=O)N(c3cccc(Cl)c3)C2=O)CC1 32.3%
CN1CCN(C2=C(Cl)C(=O)N(c3ccc(Cl)cc3)C2=O)CC1 49.4%
CCSc1nnc(NC(=O)C(C)(C(F)(F)F)C(F)(F)F)s1 -5.7%
CCSc1nnc(NC(=O)C(C)C)s1 0.1%
Cc1ccc(C2C(C#N)=C(N)SC(N)=C2C#N)c(C)c1 -31.9%
NS(=O)(=O)c1ccc(-n2nncc2C23CC4CC(CC(C4)C2)C3)cc1 -2.1%
COC(=O)C1=C(N)Oc2cc(C)n(CC3CCCO3)c(=O)c2C1c1ccc(Cl)cc1 (configuration not stated) -2.1%
c1cn(-c2ncnc3sc4c(c23)CCCC4)cn1 -0.8%
O=C(NCc1ccccc1)c1c[nH]c2ccc(S(=O)(=O)Nc3ccc4c(c3)OCCO4)cc2c1=O -3.6%
O=C(Nn1c(C2CCC2)nc2ccccc2c1=O)C1CCC1 -9%
Cn1c(=O)[nH]c(=O)c2c1nc(Br)n2Cc1ccccc1F -3.5%
CC(=O)c1ccc(OCC(O)CN2CCN(c3ccccn3)CC2)cc1 (configuration not stated) -0.7%
CC1=CC(C)(C)N2C(=O)C3(C(C#N)=C(N)Oc4cc(O)ccc43)c3cccc1c32 (configuration not stated) -2.9%
COc1ccc(NC(=O)c2cnn3c(C(F)(F)F)cc(-c4ccco4)nc23)cc1OC 12%
O=C(Nc1ccc2c(c1)OCO2)c1cnn2c(C(F)(F)F)cc(-c3ccco3)nc12 1%
COc1ccccc1N1CCN(C(=O)C(C)N(c2ccc(C)c(C)c2)S(C)(=O)=O)CC1 (configuration not stated) -2%
COCCNC(=O)Cn1nc(C(F)(F)F)c(Br)c1C -0.1%
CC1CCC(NC(=O)CN2CCCN(Cc3ccc(F)cc3Cl)C2=O)CC1 (configuration not stated) -0.5%
O=C(CN1C(=O)CC(c2ccco2)Sc2ccccc21)NCC1CCCO1 (configuration not stated) -4.3%
CCCN1CCN(C(=O)Cn2cccc2C(=O)c2ccccc2)CC1 -2.4%
COC(=O)CCC(=O)Nc1ccc(NC(C)=O)cc1 0.3%
COc1ccc(OC)c(S(=O)(=O)n2nc(-c3ccccc3)cc2N)c1 -0.3%
COc1ccc(S(=O)(=O)n2nc(-c3cc(OC)c(OC)c(OC)c3)cc2N)cc1OC 3.4%
CC(C)(C)Sc1nc(O)cc(=O)[nH]1 -4.4%
CN(c1ccccc1)S(=O)(=O)c1cc(C(=O)N2CCN(c3ccccn3)CC2)ccc1Cl -4.6%
CC1CN(C(=O)c2ccc(C(=O)c3ccccc3)cc2)CC(C)O1 (configuration not stated) -0.8%
O=C1CC2CS(=O)(=O)CC2N1C1CCCCC1 (configuration not stated) 2%
CCN(CC)S(=O)(=O)c1ccc(Cl)c(C(=O)NCC2CCCO2)c1 (configuration not stated) -6.5%
COc1nc(-c2ccccc2)ccc1-c1noc(-c2ccc(F)cc2)n1 -1.8%
COc1cccc(-c2nc(-c3ccccc3)no2)c1 -9.1%
COc1cc(OC)cc(-c2nc(-c3cc4cc(C)ccc4nc3OC)no2)c1 -2%
COc1ccc(-c2ccc(-c3noc(-c4ccccc4)n3)c(OC)n2)cc1 -44.4%
COCCNC(=O)C(c1ccccc1)N(Cc1cccs1)C(=O)Cn1nnc2ccccc21 (configuration not stated) 4.1%
CCCCCOc1ccc(C(=O)NC(CCC)C(=O)O)cc1 (configuration not stated) 0.1%
CCCn1nnc(NCc2ccc(OCc3cccs3)c(OC)c2)n1 1.2%
CCCNC(=O)Nc1cc(C)on1 -15.6%
N#Cc1cc2c(nc1SCC1COc3ccccc3O1)CCC2 (configuration not stated) -4.2%
O=C(CC(c1ccccc1O)N1CCCCC1)N1CCCCC1 (configuration not stated) -9.2%
COc1ccccc1-n1cnnc1SC1CCOC1=O (configuration not stated) -0.5%
O=C(CSc1nnnn1C1CCCCC1)Nc1cccc(NC(=O)c2ccco2)c1 6.6%
Cc1c(C(=O)NCc2cccnc2)oc2c1C(=O)CC(C)(C)C2 -2.3%
CCCc1[nH]nc2c1C(CCc1ccccc1)C(C#N)=C(N)O2 (configuration not stated) -3.6%
Cc1nc(SCC(=O)NCC2CCCO2)c2oc3ccccc3c2n1 (configuration not stated) -3.4%
CC(C)(O)c1nnn(-c2ccccc2)c1C(F)(F)F -3%
COc1cccc(CNCC(=O)N2C(C)CCCC2C)c1 (configuration not stated) -0.5%
CNC(=O)c1cc2ccc(OC)cc2oc1=O -6.1%
O=C1CCc2cc(S(=O)(=O)N3CCC(C(=O)NC4CCCc5ccccc54)CC3)ccc2N1 (configuration not stated) -5.6%
Cc1csc(-c2cnn(-c3ccccc3)c2NC(=O)c2ccccc2)n1 -3.3%
COc1cccc(-c2nn(C)c3sc(C(=O)NCc4ccccn4)cc23)c1 3.4%
COC(=O)c1ccc(NC(=O)C2C3C=CC(O3)C2C(=O)O)cc1 (configuration not stated) 1.3%
Cc1cccc(-n2c(SCC(=O)N3CCCC3)nnc2-c2ccccn2)c1C -5.2%
CCC/C(O)=C1\C(=O)CC(C)(C)CC1=NCCO 2.8%
O=S(=O)(c1ccc(Br)s1)n1cccn1 -3.1%
O=C(Nc1nncs1)C1COc2ccccc2O1 (configuration not stated) -5%
O=C(NC(NCCCN1CCOCC1)(C(F)(F)F)C(F)(F)F)C1CCCCC1 -1.1%
Cc1nc(NCCN2CCOCC2)c2nnn(Cc3c(F)cccc3Cl)c2n1 -1.3%
CCOC(=O)/C(C#N)=C(\N)C(C)C(=O)Nc1ccccn1 (configuration not stated) -3.2%
CCOC(=O)CNC(=O)CSc1nc2cccnc2n1C1CCCCC1 -8.1%
Cn1c(NC(=O)c2cc(Br)ccc2Cl)cc(=O)n(C)c1=O -6.3%
